Screening data (PubChem BioAssay)
LASV entry inh: qHTS for Inhibitors of binding or entry into cells for Lassa Virus. Lassa virus pseudotype entry inhibition, cell reporter. Potency, µM (series often up to 37.9 µM), for inactives: at the top dose activity change, negative = inhibition, most hits filed as inhibitors. hit rate 1.2% among 300,000. AID 540256, 2011; calls by dose curve; tested in HEK293 cells; note: nearly all actives have a fitted effect of over 50% in size
RE007 growth inh: qHTS Assay for Inhibitors of the HIV-1 protein Vpr; S. pombe RE007 Vpr strain, BacTiter-Glo ATP luminescence, 24 h; Potency, µM (titrated, usually from 92.2 µM), without a hit: at the top dose activity change, negative = less growth, actives largely listed as inhibitors; hit rate 0.21% among 360,000; AID 651644, 2012; active = well fitted falling curve with a large enough effect; inconclusive = small, poorly fitted or top-dose-only effect; inactive = no such curve, though single readings can be large or run the other way; note: nearly all actives have a fitted effect of over 50% in size
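Fission yeast strain RE007, carrying one chromosomally integrated HIV-1 vpr copy, was seeded at OD 0.01 in PMG+AL medium with 23 nL pinned compound. After 24 h at 30 °C and 99% humidity, viability was read by BacTiter-Glo luminescence.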
FMDV antiviral: High Throughput Screening for Foot and Mouth Disease Virus Antivirals; Potency, µM (series often up to 57.9 µM), for inactives: top-dose activity change, negative = inhibition, most hits filed as inhibitors; AID 1159524, 2015; hit rate 1.2% among 410,000; FMDV antiviral cell-based qHTS; calls by dose curve; tested in HEK293T cells; note: read-out not given here; nearly all actives have a fitted effect of over 45% in size
HCV inhibitor: qHTS Assay for Inhibitors of Hepatitis C Virus (HCV) | Huh7.5.1 HCVcc-Cre infection, luciferase reporter, 44 h | Potency, µM (highest dose often 41.8 µM), inactives show top-dose activity change, negative = inhibition, hits mostly inhibitors | hit rate 3.4% among 340,000 | AID 651820, 2012
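HCVcc-Cre virus at an moi near 0.5 was added right after compound to cells cultured 4 h from seeding (1,000 cells/well). Luciferase activity was determined 44 h later, 15 min after substrate addition at RT.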
Sm TGR inh: qHTS Assay for the Inhibitors of Schistosoma Mansoni Peroxiredoxins; purified TGR, DTNB reduction, TNB absorbance 405 nm; Schistosoma mansoni thioredoxin glutathione reductase (TGR), Q962Y6; hit rate 3% among 360,000; Potency, µM (doses to about 114 µM), without a hit: at the top dose activity change, negative = inhibition, most hits filed as inhibitors; note: nearly all actives have a fitted effect of over 60% in size
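First, TGR (20 nM dispensed) and NADPH were mixed with compound. Second, a 15 min room-temperature incubation followed. Third, further NADPH and then DTNB were added to start the reaction. Finally, TNB absorbance was monitored kinetically.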
MARV entry inh: qHTS for inhibitors of binding or entry into cells for Marburg Virus; Marburg virus pseudotyped entry inhibition, cell reporter; Potency, µM (highest dose often 37.8 µM), for inactives: top-dose activity change, negative = inhibition, hits mostly inhibitors; hit rate 1.8% among 300,000; AID 540276, 2011; calls by dose curve; tested in HEK293 cells
Numbers without * were called inactive; ? = inconclusive; nt = not tested or not shown; [ ] = another dose, or the depositor's remark. Only some compounds are listed: those with a hit (about 7.2% of all), similar ones and a draw of the others. Unless noted, calls come from the whole dose curve; as a rule, active = well fitted curve in the direction sought with a large enough effect; inconclusive = small, poorly fitted or top-dose-only effect, or another doubt; inactive = no such curve, though single readings can be large; an effect the other way counts as inactive or inconclusive. % is set by controls: 0 for no effect and ±100 for the full control effect; potency is the fitted concentration of half-maximal effect.

SMILES	LASV entry inh	RE007 growth inh	FMDV antiviral	HCV inhibitor	Sm TGR inh	MARV entry inh
Cc1sc2ncnc(Nc3ccc(O)cc3)c2c1C	-17%	-15%	-1%	?	8%	-26%
Cc1ccc(N(C)S(=O)(=O)c2cc(-c3cnc(C4CC4)o3)ccc2C)cc1	?	-2%	?	3.2µM*	-13%	?
CCN(CC)C(=O)COC(=O)c1cc(-c2ccc(OC)cc2)nc2ccccc12	?	-2%	nt	?	-7%	?
COCCCN1C(=O)C(O)=C(C(=O)c2ccco2)[C@H]1c1ccc(Br)cc1	nt	nt	nt	nt	nt	-1%
CC1CC(C)CC(C)C(O)C(C#N)=CC=CCC(C2CCCC2C(=O)O)OC(=O)CC(O)C(C)C1 (configuration not stated)	1.4µM*	6.3µM*	?	?	nt	0.45µM*
Cn1nnnc1Sc1ncnc2scc(-c3ccsc3)c12	nt	nt	16µM*	nt	nt	nt
O=C(c1cc2c(=O)oc3ccccc3c2s1)N1CCN(c2cccc(Cl)c2)CC1	-17%[46.1 µM]	nt	-7%	nt	-2%	0%[46.1 µM]
COC(=O)c1[nH]c2ccccc2c1NC(=O)CN1CCN(C/C=C/c2ccccc2)CC1	?	-8%	nt	11µM*	-18%	18µM*
COC(=O)/C(Cc1cc(Br)c(OC)c(Br)c1O)=N/O	nt	nt	nt	nt	nt	-16%[14.2 µM]
O=C(NCCN1CCN(c2cccc(Cl)c2)CC1)Nc1ccccc1C(F)(F)F	1%[46.1 µM]	nt	-5%	nt	7%	-4%[46.1 µM]
Cc1ccc(OCC(=O)Nc2ccc(OCc3cc(=O)n4ccsc4n3)cc2)cc1C	14%[46.1 µM]	nt	-1%	nt	-2%	-1%[46.1 µM]
COc1ccccc1NC(=O)C1=C(C)Nc2ncnn2C1c1ccc[nH]1 (configuration not stated)	2%[46.1 µM]	nt	-12%	nt	40µM*	nt
COc1cc(C2Nc3cccc4cccc(c34)N2)ccc1OC(C)=O	1%	-1%	9%	?	?	-22%
CC[C@H]1OC(=O)C[C@@H](O)[C@H](C)[C@@H](O[C@@H]2O[C@H](C)[C@@H](O)[C@H](N(C)C)[C@H]2O)[C@@H](CCN2C[C@H](C)C[C@H](C)C2)C[C@@H](C)C(=O)/C=C/C(C)=C/[C@@H]1CO[C@@H]1O[C@H](C)[C@@H](O)[C@@H](OC)[C@H]1OC	nt	nt	-12%	nt	nt	nt
COc1ccc(CCNC(=O)Cn2c(=O)nc(-c3ccccc3)c3cc(Cl)ccc32)cc1OC	2%[46.1 µM]	nt	-7%	nt	-1%	nt
Cc1nc(CCNC(=O)CC2C(=O)NCCN2Cc2ccccc2F)sc1C (configuration not stated)	-1%	-17%	-8%	11%	-30%	0%[46.1 µM]
O=C(/C=C/c1ccccc1)c1ccccn1	-1%	35µM*	24%	7%	?	17%
CCn1cnc2cc(NCc3nc4ccccc4n3Cc3ccccc3)ccc21	10µM*	-17%	-25%	-1%	-32%	?
COc1ccc(N(CC(=O)NCCSCc2ccco2)S(=O)(=O)c2ccc(C)cc2)cc1	?	9%	40%	?	28µM*	?
O=S(=O)(c1ccc2nnn(OCc3ccccc3)c2c1)N1CCOCC1	3%	2%	-19%	?	9%	-2%
CN(C)c1ccc(Nc2nc(N)c3ccccc3n2)cc1	0.89µM*	25µM*	7.1µM*	?	?	0.63µM*
CCOC(=O)c1c(NC(=O)CSc2ncccn2)sc2c1CCN(Cc1ccccc1)C2	?	-12%	?	?	-14%	16µM*
Cc1ccc(OCc2nc3ccccc3n2C(C(=O)Nc2c(C)cccc2C)C2CC2)cc1 (configuration not stated)	nt	6%	-24%	nt	nt	nt
COc1cc(OC)c(OC)cc1CN1CCN(c2ccc(F)cc2)CC1	17%	-3%	-20%	-20%	3%	-18%
CCOC(=O)c1cc(-c2ccccc2)sc1NC(=O)C(C)OC(=O)c1cccnc1OCC (configuration not stated)	-21%	3%	-16%	3.5µM*	1%	?
SMILES	LASV entry inh	RE007 growth inh	FMDV antiviral	HCV inhibitor	Sm TGR inh	MARV entry inh
CCOc1ccc(-c2nc(SCC(=O)Nc3cc(F)ccc3F)n3[nH]c(=O)cc3n2)cc1	-19%[46.1 µM]	nt	-15%	nt	-5%	nt
COc1ccc(NC(=O)c2ccc(-n3c(C)ccc3C)cc2)c(OC)c1	?	8%	-21%	?	28µM*	?
CC1(C)CC(=O)c2cc(C(=O)NCc3ccco3)c(=O)n(-c3ccc(Cl)cc3)c2C1	20%	-6%	-21%	0%	32µM*	-18%
O=C1C2C3C=CC(CNS(=O)(=O)c4ccccc4)(O3)C2C(=O)N1c1ccc(Cl)cc1 (configuration not stated)	-5%	3.2µM*	-6%	6%	4µM*	?
CC(=O)OCC1=C(C(=O)O)N2C(=O)C(NC(=O)CCn3nc(C)c(Cl)c3C)C2SC1 (configuration not stated)	16%[46.1 µM]	-3%	-9%	12%	28µM*	-3%[46.1 µM]
O=C1CC(N2CCC(c3nc4ccccc4o3)CC2)C(=O)N1Cc1cccs1 (configuration not stated)	-15%	?	-25%	0%	50µM*	-5%[46.1 µM]
C#CC1(O)C2C=C(OC)C(=O)C1C(c1ccccc1)C2C (configuration not stated)	nt	nt	nt	nt	nt	26%[14.2 µM]
Oc1ccccc1N=Nc1ccccc1O	nt	-36%	56%	0.89µM*	3%	nt
CCOC(=O)Cc1ccc(NC(=O)N2CCSc3ccccc32)cc1	-29%[46.1 µM]	nt	13%	nt	0%	nt
Cc1ccc(S(=O)(=O)N(CC(=O)Nc2ccc(F)cc2F)Cc2ccc(F)cc2)cc1	-23%[46.1 µM]	nt	-15%	nt	6%	9%[46.1 µM]
CC(C)c1nc(N2CCN(C(=O)c3ccco3)CC2)c(C#N)c2c1COC(C)(C)C2	-24%[46.1 µM]	4%	-20%	?	-13%	?
CN1CCN(c2cc(-c3ccccc3)nc3cc(-c4ccc(F)cc4)nn23)CC1	?	-8%	-28%	?	5%	?
CC1CCC(NC(=O)c2ccc3c(c2)N(Cc2cccc(Cl)c2)C(=O)c2ccccc2S3=O)CC1 (configuration not stated)	-3%[46.1 µM]	nt	41%	nt	7%	nt
CCCn1nc(NC(=O)c2cccs2)c2cc3ccc(C)cc3nc21	nt	9%	-15%	14µM*	5%	nt
CC(C)C(c1nnnn1Cc1ccco1)N1CCN(c2nc3ccccc3s2)CC1 (configuration not stated)	?	7%	22µM*	?	?	-9%[46.1 µM]
CCCCCCOC(=O)C(C#N)c1nc2ccccc2nc1N1CCN(CC)CC1 (configuration not stated)	?	0%	-28%	-17%	-12%	4.6µM*
Oc1cccc2c(NC(=S)Nc3ccc(SC(F)F)cc3)cccc12	-12%	-14%	13µM*	6%	-12%	-30%
